Reference: PubChem BioAssay (EPA / NIEHS)
The source made the active and inactive calls. Rule for the calls: active = hit-call score of the fitted dose curve at least 0.9, where 1 is the maximum; inactive = score below 0.9.

Assay: ATG_PXRE_CIS: Attagene CIS-FACTORIAL HepG2 Assay for human Pregnane X Receptor Element (PXRE) (AID 2282957)
Details: HepG2 Attagene CIS-FACTORIAL PXRE reporter, mRNA; actives raise or lower the signal
Protocol: ATG_CIS is a cell-based, multiplexed-readout assay that uses HepG2, a human liver cell line, with measurements taken at 24 hours after chemical dosing in a 24-well plate.ATG_PXRE_CIS is one of 52 assay component(s) measured or calculated from the ATG_CIS assay. It is designed to make measurements of mRNA induction, a form of inducible reporter, as detected with fluorescence intensity signals by Reverse transcription polymerase chain reaction (RT-PCR) and Capillary electrophoresis technology.Data from the assay component ATG_PXRE_CIS was analyzed into 1 assay endpoint. This assay endpoint, ATG_PXRE_CIS, was analyzed with bidirectional fitting relative to DMSO as the negative control and baseline of activity. Using a type of inducible reporter, measures of mRNA for gain or loss-of-signal activity can be used to understand the reporter gene at the transcription factor-level as they relate to the gene NR1I2. Furthermore, this assay endpoint can be referred to as a primary readout, because this assay has produced multiple assay endpoints where this one serves a reporter gene function. To generalize the intended target to other relatable targets, this assay endpoint is annotated to the nuclear receptor intended target family, where the subfamily is non-steroidal.
Human liver HepG2 cells are transiently transfected with multiple reporter transcription units (MRTUs) in 6-well plates using FuGene 6 reagent (Roche; 3 ml FuGene/1 mg DNA). The MRTU constructs are regulated by a cis-regulating element (promoter). […] A major difference between the CIS and TRANS system is that in CIS activities of endogenous TFs are measured, whereas the TRANS assay evaluates changes in activities of exogenous, chimeric NR-Gal4 proteins. […] At the end of 24 hour incubation, total RNA was isolated using TriZol reagent (Invitrogen). The isolated RNA is then reverse-transcribed using oligo(dT) primer and Mo-MLV reverse transcriptase (Invitrogen) with DNAse I (Ambion) treatment for 30 min. The one-tenth of the produced cDNA was amplified by PCR using Taq DNA polymerase (Invitrogen) and two reporter sequence-specific primers. The PCR products were fluorescently labeled by primer extension with 6-arboxyfluorescein (6-FAM) 5'-labeled reporter sequence-specific primer (2 min at 95 C, 20 s at 68 C and 10 min at 72 C) and these products were digested with 5U of HpaI (New England Biolabs) for 2h at 37 C. The fragments were purified using Qiaquick PCR columns (Qiagen), analyzed on an ABI 3130xL genetic analyzer (Applied Biosystems) with peak positions identified by using a set of X-rhodamine (ROX)-labeled MapMarker1000 molecular weight standards (BioVentures). The raw capillary electrophoresis data was processed using Attagraph software (Attagene).

| Structure (SMILES) | outcome | AC50 |
| --- | --- | --- |
| CC(=O)OC1C2(C)CCC(C2)C1(C)C (stereo not given) | inactive |  |
| COc1ccc(-c2coc3cc(O)ccc3c2=O)cc1 |  | 11.3 µM (active) |
| C=COCCCC | inactive |  |
| CC(C)CCCC(C)CC=O (stereo not given) |  | 65.1 µM (active) |
| Nc1nc2ccccc2[nH]1 | inactive |  |
| CC(C)CC(O)Cc1ccccc1 (stereo not given) |  | 71.6 µM (active) |
| CC(C)(C)c1ccc(OC(=O)c2ccccc2O)cc1 |  | 15.3 µM (active) |
| CC(CC=O)c1ccccc1 (stereo not given) |  | 4.15 µM (active) |
| O=C1CCCN1CCO | inactive |  |
| COc1cc(C)ccc1C(C)C | inactive |  |
| O=c1cc(-c2ccccc2)oc2ccccc12 |  | 4.25 µM (active) |
| NC(CO)(CO)CO |  | 42 µM (active) |
| NC(=O)NNC(N)=O | inactive |  |
| CCOC(=O)NNc1nncc2ccccc12 | inactive |  |
| CC=C1CC2C=CC1C2 (stereo not given) |  | 3.1 µM (active) |
| FC(F)=C(F)OC(F)(F)C(F)(F)C(F)(F)F | inactive |  |
| OC1CCCCCCCCCCC1 |  | 4.47 µM (active) |
| CC(=O)OCc1ccco1 | inactive |  |
| Cc1ccc([N+](=O)[O-])cc1S(=O)(=O)O | inactive |  |
| Cc1cccc(N)n1 | inactive |  |

| Structure (SMILES) | outcome | AC50 |
| --- | --- | --- |
| O=C(OCC1CCC2OC2C1)C1CCC2OC2C1 (stereo not given) | inactive |  |
| O=C1CCCCCCCCCCC(=O)OCCO1 | inactive |  |
| CCCCCCCCCCOS(=O)(=O)O | inactive |  |
| CC(C)=CC1CC(C)CCO1 (stereo not given) | inactive |  |
| COCc1c(C(C)C)nc(C(C)C)c(/C=C/[C@@H](O)C[C@@H](O)CC(=O)O)c1-c1ccc(F)cc1 |  | 2.12 µM (active) |
| C=CC(C)(CCC=C(C)C)OC(=O)C(C)C (stereo not given) |  | 8.57 µM (active) |
| CC(C)c1ccc2cc(C(C)C)ccc2c1 | inactive |  |
| CCO[Si](CCCN=C=O)(OCC)OCC |  | 13.9 µM (active) |
| CC/C=C\C/C=C\C/C=C\CCCCCCCC(=O)O |  | 181 µM (active) |
| CCCc1ccc(OC)cc1 | inactive |  |
| NC(=O)OCC(COC(N)=O)c1ccccc1 | inactive |  |
| C=C[Si](OC(C)=O)(OC(C)=O)OC(C)=O |  | 3.6 µM (active) |
| CNC(=S)NN | inactive |  |
| O=c1c2ccccc2nnn1CCl |  | 7.09 µM (active) |
| O=S(=O)(O)CC(O)CCl (stereo not given) | inactive |  |
| O=[N+]([O-])C1(Br)COCOC1 | inactive |  |
| NNC(=O)c1cccc(C(=O)NN)c1 | inactive |  |
| CCN(CCC#N)c1ccc(N=Nc2c(Cl)cc([N+](=O)[O-])cc2Cl)cc1 |  | 1.67 µM (active) |
| NC(=O)N=NC(N)=O | inactive |  |
| O=C1CCCCCN1SSN1CCCCCC1=O | inactive |  |
